Among the test systems are NCI-H23 lung; NCI-H226 lung; NCI-H322M lung; HOP-62 NSCLC; NCI-H460 lung; HOP-92 NSCLC; NCI-H522 lung; A549/ATCC NSCLC; 786-0 renal; COLO 205 colon; DU-145 prostate; MALME-3M melanoma; MDA-MB-231 breast; RXF 393 renal; SF-268 CNS; SF-295 CNS; SF-539 CNS; UACC-257 melanoma; M14 melanoma; K-562 leukemia.
Common to all, as to assay: NCI-60 one-dose screen, 48 h (100 = growth as untreated, 0 = no growth, -100 = all killed)
Details in all cases: 10 µM unless noted

The panel holds about 83,000 compounds, 20% with a hit somewhere; the sample as a whole holds those more often.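 How to read the values: 0–100, growth inhibition (40 = 60% inhibited); 0, no net growth; -100 to 0, cell death (-40 = 40% of starting cells died; -100 = all dead).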 Values without a mark were called inactive. Activity calls are given as the source filed them. The calls were made as follows: active = growth percent below 10; inactive = the rest.

Take `Cc1cc2cc3ccc(N(C)C)cc3nc2cc1N`: the growth was -25.6% (active) in the test with NCI-H23 lung; -28.4% (active) with NCI-H226 lung; -5.9% (active) with NCI-H322M lung; -39.1% (active) with HOP-62 NSCLC; -70.9% (active) with NCI-H460 lung; -4.62% (active) with HOP-92 NSCLC. In addition, the growth in the test on NCI-H522 lung was -49.9% (active); with A549/ATCC NSCLC it was -18.7% (active); in the test on 786-0 renal it was 8.26% (active); in the test with COLO 205 colon, -67.7% (active); in the test with DU-145 prostate, -50.3% (active); in the test with MALME-3M melanoma it was -5.97% (active). Also, the growth in the test on MDA-MB-231 breast was -18.4% (active); in the test on RXF 393 renal, -38% (active); in the test on SF-268 CNS it was 0.225% (active); in the test with SF-295 CNS it was 2.71% (active); in the test on SF-539 CNS, -4.96% (active); with UACC-257 melanoma it was -1.21% (active). Further, the growth in the test with M14 melanoma was -13.4% (active).

As to `Cc1nnc2c(Cc3ccccc3)nc3ccccc3n12`, the growth was 91.3% with NCI-H23 lung; 84.9% in the test on NCI-H226 lung; 100% with NCI-H322M lung; 108% in the test with HOP-62 NSCLC; 100% with NCI-H460 lung; 82.4% in the test on HOP-92 NSCLC. Further, the growth was 107% in the test with NCI-H522 lung; 97.9% in the test on A549/ATCC NSCLC; 98.6% with 786-0 renal; 113% in the test with COLO 205 colon; 97.7% in the test with DU-145 prostate; 109% in the test with MALME-3M melanoma. The growth was 96.1% in the test on MDA-MB-231 breast; 95.4% in the test on RXF 393 renal; 89.9% in the test on SF-268 CNS; 99.7% with SF-295 CNS; 95.8% in the test on SF-539 CNS; 104% in the test on UACC-257 melanoma. Further, the growth in the test on M14 melanoma was 99%.

As for `O=C(/C=C(/C=C/c1coc2ccccc12)OB(F)F)/C=C/c1coc2ccccc12`, the growth in the test with NCI-H23 lung was 93.9%; with NCI-H226 lung, 105%; in the test on NCI-H322M lung, 103%; with HOP-62 NSCLC it was 113%; in the test with NCI-H460 lung it was 87.7%; with HOP-92 NSCLC, 91%. For the same compound, the growth was 90.6% in the test on NCI-H522 lung; 91.6% in the test with A549/ATCC NSCLC; 102% with 786-0 renal; 99.1% in the test on DU-145 prostate; 72% with K-562 leukemia; 94.5% with MALME-3M melanoma. Besides, the growth was 101% in the test on MDA-MB-231 breast; 109% in the test with RXF 393 renal; 93.4% with SF-268 CNS; 101% in the test on SF-295 CNS; 110% in the test with SF-539 CNS; 92.3% in the test with UACC-257 melanoma. Also, the growth in the test with M14 melanoma is 96%.

`COC(=O)C(OC(C)=O)C(OC(C)=O)c1ccc(OC)c(OC)c1` (configuration not stated): the growth was 96.8% in the test on NCI-H23 lung; 98.4% in the test with NCI-H226 lung; 93.4% with NCI-H322M lung; 98.2% in the test with HOP-62 NSCLC; 104% with NCI-H460 lung; 110% in the test on HOP-92 NSCLC. The growth in the test on NCI-H522 lung was 85.9%; with A549/ATCC NSCLC, 80.1%; with 786-0 renal it was 101%; in the test on DU-145 prostate, 102%; in the test with K-562 leukemia, 83.2%; in the test with MALME-3M melanoma, 104%. Further, the growth with MDA-MB-231 breast is 92.7%; with RXF 393 renal, 125%; with SF-268 CNS it was 99.6%; with SF-295 CNS, 101%; with SF-539 CNS, 105%; in the test on UACC-257 melanoma it was 82.5%. Also, in the test on M14 melanoma, the growth is 93.9%.

Turning to `Cn1cc(-c2nc(-c3c[nH]c4c(Cl)nccc34)cs2)c2cc(F)ccc21`, the growth in the test on NCI-H23 lung was 104%; in the test on NCI-H226 lung, 95.5%; with NCI-H322M lung it was 102%; in the test on HOP-62 NSCLC, 88.5%; with NCI-H460 lung, 98.3%; with HOP-92 NSCLC, 98.2%. For the same compound, the growth is 90.2% with NCI-H522 lung; 74.5% with A549/ATCC NSCLC; 94.7% in the test on 786-0 renal; 99.8% with COLO 205 colon; 97.4% in the test with DU-145 prostate; 120% in the test with MALME-3M melanoma. Besides, the growth in the test on MDA-MB-231 breast was 100%; in the test with RXF 393 renal, 106%; in the test on SF-268 CNS, 114%; in the test on SF-295 CNS, 105%; in the test on SF-539 CNS, 107%; with UACC-257 melanoma, 70.2%. Moreover, the growth in the test with M14 melanoma was 99.9%.

`Cc1nc2sccn2c1-c1nc2sccn2c1/C=C1/C(=O)Nc2ccccc21`: the growth in the test with NCI-H23 lung is 53.4%; in the test with NCI-H226 lung it was 63.1%; with NCI-H322M lung it was 67.1%; in the test with HOP-62 NSCLC, 53.7%; with NCI-H460 lung, 20.5%; in the test with HOP-92 NSCLC it was 4.55% (active). In addition, the growth in the test with NCI-H522 lung was -6.81% (active); in the test with A549/ATCC NSCLC, 39.5%; in the test on 786-0 renal, 51.1%; with COLO 205 colon, 20.1%; in the test on DU-145 prostate, 48%; with MALME-3M melanoma, 50%. Besides, the growth with MDA-MB-231 breast is 44.6%; in the test with RXF 393 renal, 32.7%; in the test on SF-268 CNS, 60.9%; with SF-295 CNS it was -8.95% (active); with SF-539 CNS, 16.4%; in the test with UACC-257 melanoma it was 51.8%. The growth in the test with M14 melanoma was 34.2%.

For `N#Cc1c(NCc2ccccc2I)sc2c1CCCCC2`, the growth in the test on NCI-H23 lung is 87.5%; in the test with NCI-H226 lung, 87.5%; in the test on NCI-H322M lung, 89.9%; with HOP-62 NSCLC it was 91.3%; in the test with NCI-H460 lung it was 96.7%; in the test on HOP-92 NSCLC, 88.8%. In addition, the growth in the test on NCI-H522 lung was 86.7%; in the test with A549/ATCC NSCLC, 85.7%; in the test with 786-0 renal, 90%; in the test with DU-145 prostate, 102%; with K-562 leukemia, 95.3%; in the test with MALME-3M melanoma, 87.5%. Further, the growth in the test on MDA-MB-231 breast was 85.4%; in the test on RXF 393 renal, 93.6%; with SF-268 CNS, 93.7%; in the test on SF-295 CNS it was 97.3%; with SF-539 CNS, 97.3%; with UACC-257 melanoma, 93.7%. In addition, the growth with M14 melanoma was 97.3%.

For the compound `N#Cc1c(-c2ccccc2)nc2c(c(-c3ccccc3)nn2-c2ccccc2)c1-c1ccc(O)cc1`, the growth is 44.1% in the test with NCI-H23 lung; 54% in the test with NCI-H226 lung; 66.9% in the test with NCI-H322M lung; 25.3% in the test with HOP-62 NSCLC; 9.14% (active) with NCI-H460 lung; 50.1% with HOP-92 NSCLC. The growth in the test with NCI-H522 lung was 0.943% (active); in the test on A549/ATCC NSCLC it was 41.4%; with 786-0 renal it was 3.44% (active); in the test on COLO 205 colon, 41.9%; with DU-145 prostate, 49.4%; in the test on MALME-3M melanoma it was 43.8%. Besides, the growth in the test on MDA-MB-231 breast was 23.8%; in the test with RXF 393 renal, -17.6% (active); in the test with SF-268 CNS it was 55.5%; in the test with SF-295 CNS it was -43.1% (active); in the test with SF-539 CNS, 23.3%; in the test with UACC-257 melanoma, 71.3%. The growth in the test on M14 melanoma was 56.4%.

The values are drawn from PubChem BioAssay (NCI).
